Measurements: PubChem BioAssay

Assays:
Assay in all cases: Peg3 promoter luciferase inhibitors, potency, dose response, cell-based, HeLa, CREF/GAPDH counter-screen panel (AID 624167)
PEG-3 [1] = molecular target: PEG-3 (UniProt Q6IN02); details: CREF/GAPDH counter-screens; HeLa PEG-Prom luciferase reporter, overnight, run 1, dose range 1, at 100 µM (top of the series) unless noted
PEG-3 [2] = molecular target: PEG-3 (UniProt Q6IN02); details: CREF/GAPDH counter-screens; HeLa PEG-Prom luciferase reporter, overnight, run 2, dose range 1, at 100 µM (top of the series) unless noted
Rat fibroblasts (CREF) [3] = details: CREF/GAPDH counter-screens; run 1, dose range 1, at 100 µM (top of the series)
Rat fibroblasts (CREF) [4] = details: CREF/GAPDH counter-screens; run 2, dose range 1, at 100 µM (top of the series)

Sequence of PEG-3 (Q6IN02 whole entry, looked up): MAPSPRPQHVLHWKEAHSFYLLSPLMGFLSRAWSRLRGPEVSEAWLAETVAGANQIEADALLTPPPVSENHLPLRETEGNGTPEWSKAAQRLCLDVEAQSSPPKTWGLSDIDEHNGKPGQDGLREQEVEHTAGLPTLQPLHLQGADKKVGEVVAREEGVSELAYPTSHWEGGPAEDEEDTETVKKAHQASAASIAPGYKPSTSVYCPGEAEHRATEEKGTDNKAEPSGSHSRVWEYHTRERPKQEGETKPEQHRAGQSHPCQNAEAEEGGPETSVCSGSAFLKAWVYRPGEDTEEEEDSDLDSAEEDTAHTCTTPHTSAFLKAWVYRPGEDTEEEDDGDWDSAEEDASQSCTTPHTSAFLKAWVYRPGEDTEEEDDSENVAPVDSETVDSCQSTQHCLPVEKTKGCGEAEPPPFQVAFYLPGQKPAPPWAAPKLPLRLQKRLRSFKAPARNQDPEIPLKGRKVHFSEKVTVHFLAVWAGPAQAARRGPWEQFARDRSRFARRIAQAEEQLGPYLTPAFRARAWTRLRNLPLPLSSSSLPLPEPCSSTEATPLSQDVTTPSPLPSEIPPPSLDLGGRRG

Compound | inhibition (PEG-3 [1]) [%] | inhibition (PEG-3 [2]) [%] | inhibition (Rat fibroblasts (CREF) [3]) [%] | inhibition (Rat fibroblasts (CREF) [4]) [%]
Cc1cccc(N2CCN(C(=O)C3CCN(c4ncnc5c4nc4n5CCCCC4)CC3)CC2)c1C | 101 | 90.7 |  | 
CCCCCCSc1cc(-c2nc3ccc(C)cn3c2NCCCC)ccc1OC | 98.7 | 101 |  | 
COc1ccc2sc(N(CCCN(C)C)C(=O)c3ccc(S(=O)(=O)N4CCCc5ccccc54)cc3)nc2c1 | 98.4 | 102 |  | 
COC(=O)c1ccccc1-c1ccc(/C=N/Nc2nc(N3CCCC3)nc(N3CCCC3)n2)o1 | 100 | 102 |  | 
CC(C)CC(NS(=O)(=O)OCC(Cl)(Cl)Cl)c1ccccc1 (stereo not given) | 97.2 | 99.4 |  | 
CSc1ccc(CN(C)C(=O)C(Cc2ccccc2)NC(=O)c2ccccc2)cc1 (stereo not given) | 101 | 96.7 |  | 
O=C(Nc1ccccc1N1CCOCC1)c1cc(-c2ccncc2)nc2ccccc12 | 93.7 | 88 |  | 
CC(NS(=O)(=O)OCC(Cl)(Cl)Cl)c1ccc(C(C)(C)C)cc1 (stereo not given) | 101 | 97.9 |  | 
Cc1cccc(N=C2Sc3nc4c(C)c(C)ccc4cc3CN2CCN2CCOCC2)c1 | 85.6 | 93.7 |  | 
COc1cccc(Nc2nc(C(N)C3CCCCC3)cs2)n1 (stereo not given) | 98.9 | 102 |  | 
Cc1c(C(=O)Nc2ccc(S(=O)(=O)N(C)C3CCN(C)CC3)cc2)oc2c(Cl)cccc12 | 102 | 99.1 |  | 
CC(C)N1CCc2c(sc(NC(=O)c3cc4cc([N+](=O)[O-])ccc4s3)c2C(N)=O)C1 | 98.8 | 101 |  | 
Cc1ccc(NCCN(C)C)c2c(=O)c3cc(O)ccc3sc12 | 97.5 | 102 |  | 
Cc1nc(N2CCN(S(=O)(=O)c3ccccc3C#N)CC2)c2c(-c3ccccc3)csc2n1 | -7.38 | 5.99 |  | 
CN(C)CCCNc1ncnc2oc(-c3ccccc3)c(-c3ccccc3)c12 | 102 | 101 |  | 
CCC1(c2ccccc2)NC(=O)N(CC(=O)Nc2cc(S(=O)(=O)N3CCCCCC3)ccc2OC)C1=O (stereo not given) | 65.1 | 61 |  | 
O=C1/C(=C/c2ccccc2Cl)SC(=S)N1CCCC(=O)N(CCO)c1ccccc1 | 99.7 | 102 |  | 
COc1ccc(S(=O)(=O)N2c3ccccc3OCC2c2ccccc2)cc1 (stereo not given) | -135 | -3.52 |  | 
CN(CCOc1ccc(Cl)cc1)C(=O)c1cc(-c2ccco2)nc2ccccc12 | 99.6 | 96.2 |  | 
COc1ccc(-c2nc3c(C(=O)NCCN(C)C)cccc3c3ccccc23)cc1 | 102 | 99.5 |  | 
COc1cc(NC(=O)Nc2nc(C(N)CCc3ccccc3)cs2)cc(OC)c1OC (stereo not given) | 99.2 | 97.7 |  | 
O=C(CCl)N1c2ccccc2Sc2ccc3ccccc3c21 | 99.4 | 101 | 99.4 | 99.6
COC(=O)c1ccc(Nc2cc(C)nc3ccc(C)cc23)cc1 | 98.7 | 100 |  | 
O=C(O)c1ccc(N/N=C/c2ccc(OC(=O)c3ccccc3Cl)cc2)cc1 | 99.2 | 71.9 |  | 
